Only some compounds are listed: those with a hit (about 19% of all), similar ones and a draw of the others.
DT40 TDP1 CPT – qHTS for Inhibitors of human tyrosyl-DNA phosphodiesterase 1 (TDP1): qHTS in cells in presence of CPT | chicken DT40 Tdp1-/-;hTDP1 cells + 20 nM CPT, ATP luminescence, 48 h | Potency, µM (highest dose often 46.2 µM), without a hit: at the highest dose activity change, negative = growth inhibition, most hits filed as inhibitors | hit rate 12% among 420,000 | AID 686979, 2013; note: potency is the fitted concentration of half-maximal effect; nearly all actives have a fitted effect of over 55% in size
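Chicken DT40 Tdp1-/- cells complemented with human TDP1, 400 cells/well, exposed to compounds plus 20 nM camptothecin for at least 48 h at 37 C; viability read as ATP content by CellTiter-Glo luminescence.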
HT1080 IDH1KD tx – qHTS for induction of synthetic lethality in tumor cells producing 2HG: qHTS for the HT-1080-IDH1KD cell line. HT-1080 IDH1 knockdown viability, ATP luminescence, 48 h. Potency, µM (doses to about 46.1 µM), for inactives: top-dose activity, negative = toxicity, hits mostly cytotoxic. hit rate 2% among 360,000;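 note: potency is the fitted concentration of half-maximal effect; 0% = DMSO wells and -100% = cell-free medium wells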
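CellTiter-Glo luminescence after 48 h compound exposure at 37 degrees C of IDH1-knockdown HT-1080 cells in 5% FBS RPMI. %Activity scaled between DMSO wells and cell-free media wells, with curves fitted and assigned curve classes.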
uPA generation – qHTS for Inhibitors of Cell Surface uPA Generation. cell surface uPA generation assay, qHTS. hit rate 0.31% among 330,000. Potency, µM (top dose mostly 38.3 µM), without a hit: at the highest dose activity change, negative = inhibition, actives largely listed as inhibitors. AID 540303, 2011; active = well fitted inhibition curve with a large enough effect; inconclusive = small, poorly fitted or top-dose-only effect; inactive = no such curve, though single readings can be large or run the other way; tested in mouse RAW 264.7 cells; note: potency is the fitted concentration of half-maximal effect; nearly all actives have a fitted effect of over 55% in size
IL-1B inflam inh – qHTS for Inhibitors of Inflammasome Signaling: IL-1-beta AlphaLISA Primary Screen | THP-1 LPS/ATP IL-1B secretion, AlphaLISA, 16 h; active compounds read low | activity change, % at 57.5 µM | hit rate 4.7% among 360,000 | AID 743279, 2014; in the data active = activity change below about -50%; inconclusive = mostly about -30% to -49%
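Secreted IL-1B measured by AlphaLISA bead assay after 16 h compound exposure of THP-1 cells; compounds (final up to 57.5 uM) added 1 h before LPS (250 ng/mL) and ATP (1.25 mM) stimulation; lower signal means less secretion.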
HT1080-NT tox – qHTS for induction of synthetic lethality in tumor cells producing 2HG: qHTS for the HT-1080-NT fibrosarcoma cell line; HT-1080-NT fibrosarcoma viability, CellTiter-Glo ATP luminescence, 48 h; hit rate 1.6% among 360,000; Potency, µM (doses to about 46.1 µM), for inactives: at the highest dose activity, negative = less viability, hits mostly cytotoxic;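 note: NT is the 2HG producing partner of a matched IDH1 knockdown line; potency is the fitted concentration of half-maximal effect; 0% = DMSO-treated cells and -100% = media-only wells without cells; nearly all actives have a fitted effect of over 55% in size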
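Luminescent CellTiter-Glo readout after 48 hours of compound exposure at 37 degrees C defined viability of HT-1080-NT cells. Activity was normalized to DMSO wells and cell-free media wells; concentration-response curves were fitted and assigned curve classes.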
TDP1 cell noCPT – qHTS for Inhibitors of human tyrosyl-DNA phosphodiesterase 1 (TDP1): qHTS in cells in absence of CPT; DT40 Tdp1-/- hTDP1 cells, no CPT, ATP luminescence, 48 h; Potency, µM (highest dose often 46.2 µM), for inactives: at the top dose activity change, negative = growth inhibition, actives largely listed as inhibitors; hit rate 15% among 420,000; AID 686978, 2013; note: potency is the fitted concentration of half-maximal effect; nearly all actives have a fitted effect of over 55% in size
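Readout: luminescence from CellTiter-Glo after 30 min in the dark at RT. Cells: DT40 Tdp1-/- with stable hTDP1, 400/well. Exposure: compounds alone, ≥48 hr, 37 °C.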
The depositor's hits bear a star; u = inconclusive; x = no result shown; [ ] = another dose, or the depositor's remark. Unless noted, calls come from the whole dose curve; as a rule, active = well fitted curve in the direction sought with a large enough effect; inconclusive = small, poorly fitted or top-dose-only effect, or another doubt; inactive = no such curve, though single readings can be large; an effect the other way counts as inactive or inconclusive. Unless noted, % is set by controls: 0 for no effect and ±100 for the full control effect.

SMILES | DT40 TDP1 CPT | HT1080 IDH1KD tx | uPA generation | IL-1B inflam inh | HT1080-NT tox | TDP1 cell noCPT
COc1ccccc1-c1cn[nH]c1-c1ccc(OCc2ccc(F)cc2)cc1O | u | u | -12% | -52* | u | u
O=C(NCC(c1ccco1)N1CCc2ccccc2C1)C(=O)Nc1ccc(F)cc1F (stereo not drawn) | 18µM* | -13% | -16% | -2 | -3% | 21µM*
CCCN(CCC)Cc1c(C(=O)N/N=C/C(C)=C\c2ccccc2)nnn1-c1nonc1N | 16µM* | u | -1% | -68* | -19% | 26µM*
CC(NC(=O)c1ccc2c(c1)OCO2)C(c1cccs1)N1CCN(c2ccccc2)CC1 (stereo not drawn) | u | u | 5% | -25 | -27% | 18µM*
O=[N+]([O-])c1ccc(NN=Cc2ccccc2O)nc1 | 5.8µM* | 7.3µM* | -10% | 59 | u | 5.8µM*
COC(=O)[C@@H]1CCCN1C(=O)c1c(OC)cc(=O)n2c1CCN(Cc1ccc3c(c1)CCO3)CC2 | 27% | x | x | x | x | -4%
O=C(COC(=O)/C=C/c1cccc(C(F)(F)F)c1)NCc1ccco1 | 4% | 1% | 0% | -5 | 7% | -26%
CC(NC(=O)c1cccs1)C(c1cccs1)N1CCN(c2ccccc2)CC1 (stereo not drawn) | -24% | -3% | 8% | -12 | -11% | -17%
CCn1ccc2c(OCC(=O)Nc3ccc(C)c(Cl)c3)cccc2c1=O | 26µM* | x | x | x | x | 16µM*
COc1ccc(NC(=O)c2cc(-c3cc(Cl)ccc3C)n[nH]2)c(OC)c1 | u | u | x | -19 | u | u
Cc1cc(C)n(CC(=O)N/N=C/c2ccccn2)n1 | 25% | u | 4% | 16 | 19% | 0%
Cn1cc([N+](=O)[O-])c(C(=O)Nc2ccc(C3CCCCC3)cc2)n1 | u | u | u | x | 23µM* | -18%
c1ccc(CCNc2nc(-c3ccccn3)nc3ccccc23)cc1 | 3.3µM* | u | -16% | -101* | -27% | 2.9µM*
Cc1ccc(-c2nnc(Nc3ccc(Br)cc3)c3ccccc23)cc1S(=O)(=O)NCC1CCCO1 (stereo not drawn) | 16µM* | x | x | x | x | 4.1µM*
N#Cc1c(NCCCO)nc(-c2ccccc2)c2c1CCCC2 | -10% | -29% | -3% | 14 | -16% | -7%
COc1ccc(-n2nc(C(=O)NCC(=O)NCC3COc4ccccc4O3)c3ccccc3c2=O)cc1 (stereo not drawn) | u | -17% | 3% | -28 | -3% | u
COc1ccc2c(c1)c1c(c(=O)n(-c3cccc(C)c3)c(=O)n1CC(=O)Nc1c(C)cc(C)cc1C)n2C | 5% | x | x | x | x | -14%
COCCNC(=O)CSc1c2c(nc3ccc(Cl)cc13)CCCC2 | 16µM* | -29% | u | u | -21% | u
Cc1ccc(-c2nnc(Nc3ccc(C(N)=O)cc3)c3ccccc23)cc1S(=O)(=O)NCC1CCCO1 (stereo not drawn) | u | -6% | -2% | -12 | -1% | u
COc1ccccc1CN1C(=O)C(=O)N(Cc2cccc(C)c2)C1=O | -2% | 5% | -1% | -1 | 5% | 0%
COc1cc(CNCc2ccccn2)ccc1OCc1c(Cl)cccc1Cl | u | u | 7% | u | u | u
COC(=O)COc1ccc2c(c1)O/C(=C\c1cccc([N+](=O)[O-])c1)C2=O | 18µM* | -1% | 7% | -1 | 2% | 13µM*
CN(C)c1ccc(-c2nn3c(-c4cccnc4)nnc3s2)cc1 | 4% | 9% | x | -14 | 17% | -16%
CN(c1ccccc1)S(=O)(=O)c1cccc(NC(=O)Nc2ccc(Cl)cc2C#N)c1 | u | 0% | 2% | -9 | -2% | 23µM*
CCN(CC)c1ccc(NC(=O)COC(=O)/C=C/c2nc3ccccc3s2)cc1 | 12% | 5% | 2% | 0 | 18% | u
SMILES | DT40 TDP1 CPT | HT1080 IDH1KD tx | uPA generation | IL-1B inflam inh | HT1080-NT tox | TDP1 cell noCPT
CCCC(=O)O[C@H]1C[C@@H](C)N(C(=O)c2ccccc2)c2ccc(C)cc21 | -7% | -6% | -1% | -4 | -4% | u
Cc1ccccc1CN1CCCOCCS1(=O)=O | -2% | 10% | 5% | -1 | 14% | u
CCOC(=O)Cc1csc(-n2sc3ccccc3c2=O)n1 | 5.2µM* | 2% | 9% | 23 | 17% | 12µM*
O=c1cc(-c2ccc(O)cc2)oc2c1ccc1ccccc12 | -23% | 0% | -6% | -59* | 1% | -18%
COc1ccc(NC(=O)CSc2ccc(-c3ccccn3)nn2)cc1OC | 23µM* | 2% | -5% | 73 | 14% | 16µM*
CC(C)Oc1ccc(CNC(=O)CN2C(=O)c3cccnc3Oc3ccc(Cl)cc32)cc1 | 16µM* | x | x | x | x | 18µM*
CCN(Cc1ccncc1)C(=O)CCc1nnc(CCc2ccc(OC)cc2)o1 | -2% | -5% | 2% | 10 | 12% | -28%
CN(C)c1nc(NCc2ccccc2)nc(SCC(=O)Nc2ccccc2)n1 | u | u | -26% | -77* | u | u
Cc1cccc(OCCSc2nncn2C)c1 | u | 12% | -1% | 11 | 18% | -23%
CC(=O)N1c2ccc(S(=O)(=O)NCCC(=O)N3CCCC(C)C3)cc2CC1C (stereo not drawn) | 18µM* | -2% | -5% | 14 | 10% | u
CC(C)Cc1ccc(C(C)C(N)=NCCc2ccccc2)cc1 (stereo not drawn) | u | 18µM* | -8% | -91* | 16µM* | 21µM*
CCCCNC(=O)c1nc(C2CCN(S(=O)(=O)c3ccc(S(C)(=O)=O)cc3)CC2)oc1-c1ccccc1 | 5.8µM* | 2% | x | -26 | -2% | 13µM*
CC1=C(C(=O)Nc2ccccc2Cl)C(c2cccc(O)c2)n2ncnc2N1 (stereo not drawn) | 3% | x | x | x | x | -3%
CC(=O)N/C(=N/c1nc(C)cc(C)n1)Nc1ccc(NC(C)=O)cc1 | -22% | -4% | 0% | 1 | -1% | -13%

Screens as filed in PubChem.
